High-throughput results as filed in PubChem BioAssay.
NSD2 inh = inhibitors of human histone methyltransferase NSD2. NSD2 peptide methylation, AlphaScreen, 120 min. inhibition, % at 12.5 µM. 310,000 tested, 0.54% active. O96028; in the data active means inhibition above about 50%
rRNA inh HTS = inhibitors of bacterial rRNA selective over humanized ribosomes; E. coli WT GFP vs humanized-ribosome RFP mutants, fluorescence, 24 h; active compounds read low; DMSO median 0, no signal -100; GFP signal change (wild-type ribosome), % (test concentration not listed); 350,000 tested, 1.6% active;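 active means significant combined selectivity score with lowered wild-type GFP, culture density cut under 30%, mutant RFP and density less affected; inactive means any of these conditions unmet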
CASP6 VEID inh = blocks human caspase-6 cleavage activity; P55212; purified caspase-6, Z-VEID-R110 cleavage fluorescence; inhibition, % at 12.5 µM; 350,000 tested, 0.53% active; AID 686996;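 active means mean inhibition across replicates at least about 35%, with every replicate also reaching that limit, limit read from the data; inconclusive means only one of the two criteria met; inactive means neither criterion met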;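 further: 0% = median of neutral control wells and 100% = no fluorescence left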
Target sequence (P55212 24-179 limits assumed): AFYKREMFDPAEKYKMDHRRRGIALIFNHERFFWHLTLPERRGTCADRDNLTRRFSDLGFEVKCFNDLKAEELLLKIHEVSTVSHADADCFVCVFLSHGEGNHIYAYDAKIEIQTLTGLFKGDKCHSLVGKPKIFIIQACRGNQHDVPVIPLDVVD
Target sequence (P55212 194-293 limits assumed): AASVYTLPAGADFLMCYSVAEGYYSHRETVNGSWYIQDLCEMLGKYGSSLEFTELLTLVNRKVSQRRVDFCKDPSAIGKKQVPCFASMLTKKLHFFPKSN
MLL AF4-AF9 inh = MLL-AF4/AF9 protein interaction inhibition; P42568; AlphaScreen, biotin-AF4 peptide binding to FLAG-AF9; inhibition, % at 10 µM; 350,000 tested, 0.47% active; AID 651704;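 active means every replicate reaching a set inhibition limit, whatever the replicate mean, cut at about 25% in these data; inconclusive means mean inhibition reaches that limit but some replicates miss it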;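 further: 0% = plate neutral control median and 100% = total signal loss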
RAD52 anneal inh = inhibitors of human RAD52 DNA annealing | recombinant RAD52 DNA annealing, FRET fluorescence | inhibition, % at 18.7 µM | AID 651710 | 360,000 tested, 0.46% active;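 active means every replicate showing at least 50% inhibition; inconclusive means mean inhibition at least 50% but not in every replicate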
Target sequence (P43351 whole entry, looked up): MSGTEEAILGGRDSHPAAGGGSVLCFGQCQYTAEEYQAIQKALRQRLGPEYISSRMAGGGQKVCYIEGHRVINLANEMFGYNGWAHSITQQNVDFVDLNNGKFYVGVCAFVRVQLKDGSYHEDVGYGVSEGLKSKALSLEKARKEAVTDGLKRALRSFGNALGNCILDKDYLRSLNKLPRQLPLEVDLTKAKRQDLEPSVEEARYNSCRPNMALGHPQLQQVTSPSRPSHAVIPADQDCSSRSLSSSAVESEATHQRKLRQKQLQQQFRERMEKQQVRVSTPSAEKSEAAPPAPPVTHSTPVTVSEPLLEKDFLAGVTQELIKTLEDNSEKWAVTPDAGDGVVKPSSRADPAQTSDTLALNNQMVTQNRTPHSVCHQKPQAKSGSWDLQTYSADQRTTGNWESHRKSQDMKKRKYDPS
RAD52 DNA ctr = binds DNA, flagging false RAD52 inhibitor hits; shares compounds with RAD52 anneal inh; Salmon sperm DNA/acridine orange FP displacement, DNA binding; AC50, µM; 1,000 tested, 8% active; AID 652128;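 active means fitted half-maximal concentration for signal loss at or below twice the highest dose tested, in every separate run, actives reach about 64 µM in these data; inconclusive means runs disagree, or flat partial signal loss, or poor fit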
* marks the source's active call; other numbers are inactive results; i = inactive; ? = inconclusive; nt = not tested or not shown; ! = not confirmed by another sample. The list is not random: actives were taken first. Their share in the collection is about 2.5%.

SMILES	NSD2 inh	rRNA inh HTS	CASP6 VEID inh	MLL AF4-AF9 inh	RAD52 anneal inh	RAD52 DNA ctr
COc1ccc(OC)c2sc(N(CCN(C)C)C(=O)c3cc(Cl)sc3Cl)nc12	nt	-2.2	-3.0	21.4	51.0*	i
C=CCN1C(=O)c2n[nH]c(COC)c2C1c1ccc2c(c1)OCO2 (centres undefined)	-2.8	6.1	1.3	nt	-1.1	nt
O=C(CNC1CCCC1)Nc1ccc(N2CCCCCC2)cc1	nt	0.0	-4.8	43.5*	78.3*	i
CN(C)CCCN(C(=O)c1ccco1)c1nc2ccc(Br)cc2s1	nt	-2.6	-8.4	18.8	57.1*	i
c1c[nH]c(CN2CCN(Cc3ncc[nH]3)CC2)n1	-2.7	nt	-259.5	27.7*	56.1*	i
COC(=O)c1ccc(CSc2n[nH]c(=S)s2)o1	0.2	nt	nt	nt	nt	nt
CCN(CC)CCOC(=O)c1ccc(NC(=O)/C=C/c2cccs2)cc1	7.0	-9.3	-9.9	9.4	58.0*	i
COc1cc(OC)nc(Nc2nc(C(N)CCc3ccccc3)cs2)n1 (centres undefined)	4.4	-35.7	0.7	6.2	62.3*	i
COc1cccc(CNCCSc2nnnn2C)c1OC	1.5	11.6	-46.5	-0.7	103.4*	i
FC(F)(F)c1ccc(CN2CCN(Cc3ccco3)CC2)cc1	1.6	6.3	1.6	1.9	97.4*	i
CCc1cccc(NC(=O)CCCN2C(=O)NC(C)(C)C2=O)c1	-2.7	2.5	-2.2	-0.6	-16.8	nt
Cc1ccc(C)c(N2CCN(CCCNC(=O)CCC(=O)N3CCOc4ccc(Cl)cc43)CC2)c1	9.1	-54.0	-3.7	7.7	13.3	nt
Cc1nnc(NC(=O)c2ccc(-c3ccc([N+](=O)[O-])cc3)o2)s1	1.6	-1.5	2.1	-2.0	-10.0	nt
COCC1=C([C@H](O)c2ccccc2)[C@H](CO)n2c(=O)n(-c3ccccc3)c(=O)n2C1	nt	nt	-0.4	-1.5	3.6	nt
COc1ccc(S(=O)(=O)N(C)C[C@@H]2Oc3ccc(NC(=O)NC4CCCCC4)cc3C(=O)N([C@@H](C)CO)C[C@H]2C)cc1	nt	-3.8	-0.4	0.0	-7.5	nt
COc1cc(/C=C2\SC(=O)N(CCN)C2=O)ccc1OS(=O)(=O)c1cc(C)ccc1C	7.3	-47.8	14.7	11.5	83.7*	i
CCS(=O)(=O)N1CC2(C1)[C@H](c1ccccc1)[C@@H](CO)N2C(=O)C1CCC1	nt	-0.9	0.2	-4.0	-13.8	nt
CCCOc1cc(N)ccc1C(=O)OCCN(CC)CC	nt	nt	-15.5	1.9	62.4*	i
COc1ccc2nc3cc(Cl)ccc3c(Nc3cc(CN4CCCC4)c(O)c(CN4CCCC4)c3)c2n1	nt	nt	4.9	47.0*	100.9*	4.02µM*
CCOc1ccc(CCN2C(=S)N([C@@H](Cc3ccc(O)cc3)CN3CCC[C@@H]3CN3C(=S)NC[C@@H]3CC(C)C)C[C@@H]2Cc2ccc(O)cc2)cc1	nt	10.4	1.3	-4.6	66.6*	i
Cc1cccc(CN2C(=O)c3ccccc3S(=O)(=O)c3ccc(C(=O)NCCCN4CCCC4)cc32)c1	3.9	4.8	-26.2	7.2	51.4*	i
CCN(CC)CCN(C(=O)c1ccc2ccccc2c1)c1nc2cc3c(cc2s1)OCO3	3.1	-8.0	-3.3	5.4	60.9*	i
CN(C)CCN(C)Cc1ccccc1Sc1cccc2ccccc12	19.2	-58.2	-1.9	36.3*	52.3*	i
NC(=O)CN1CCN(CCN2C(=O)c3cccc4cccc(c34)C2=O)CC1	-3.3	-10.2	-0.4	1.3	47.0	i
N#CCCN1CCN(Cn2c3ccccc3c3ccccc32)CC1	-3.5	nt	nt	nt	nt	nt
SMILES	NSD2 inh	rRNA inh HTS	CASP6 VEID inh	MLL AF4-AF9 inh	RAD52 anneal inh	RAD52 DNA ctr
Cc1ccc2c(c1)N(CCC(=O)NCCCN1CCCC1)C(=O)CO2	6.2	3.9	-21.8	-0.6	-8.9	nt
O=C(C[C@@H]1CC[C@@H]2[C@H](COC[C@H](O)CN2S(=O)(=O)c2ccccc2)O1)NCc1ccc(-c2ccccc2)cc1	nt	-7.3	-4.8	6.0	18.3	nt
Cc1ccc2nc3c(c(N)c2c1)CCN3C	1.5	2.3	1.5	-0.9	41.7	i
COC(=O)CSc1nc2ncccc2[nH]1	25.2	nt	nt	nt	nt	nt
Cc1cc(C)c2nc(NCCCNC(=S)NCCCN(C)C)c(C#N)cc2c1	12.0	0.1	-69.0	-2.4	94.4*	i
NCCCCc1ccc2ccc3cccc4ccc1c2c34	1.3	-18.6*	-3.0	22.5	52.7*	i
O=C1c2cccc3cc([N+](=O)[O-])cc(c23)C(=O)N1CCN1CCCC1	12.5	4.4	1.5	-2.4	82.2*	24.8µM*
CO[C@H]1CN(C)C(=O)c2cc(NS(=O)(=O)c3ccc(C)cc3)ccc2OC[C@H](C)N(C)C[C@H]1C	nt	-0.8	3.8	0.9	13.8	nt
O=C(NCc1ccccn1)c1cc(-c2ccccc2)nc2ccccc12	0.3	8.1	-0.6	-2.7	-15.5	nt
CCN(C(=O)COC(=O)CN1C(=O)c2ccccc2C1=O)c1ccccc1	0.9	4.9	-4.3	-0.6	-7.8	nt
N#Cc1c(-c2ccncc2)c2c([nH]c1=O)-c1ccccc1OC2	-4.8	nt	4.7	-2.6	-27.9	nt
C[C@@H]1CN([C@H](C)CO)C(=O)Cc2cc(NS(=O)(=O)c3ccccc3)ccc2O[C@H]1CN(C)C(=O)Nc1ccc2c(c1)OCO2	nt	5.3	nt	nt	nt	nt
C[n+]1ccccc1COc1ccc(C(C)(C)C)cc1	-1.0	10.2	-38.6	9.8	99.4*	i
CC1=CC(C)(C)N=C(Nc2nc(C)c3cc(C)cc(C)c3n2)N1	12.7	-37.8	1.6	12.4	79.0*	i
CNC12CCc3cc(OC)c(OC)c(c31)-c1cc3c(cc1C2)OCO3 (centres undefined)	nt	-7.9	7.9	nt	53.8*	i
COc1ccc(N(C)S(=O)(=O)c2cccc(C(=O)OCC(=O)c3c(N)n(C)c(=O)n(C)c3=O)c2)cc1	-1.3	-11.7	15.1	0.7	-10.2	nt
Cc1ccc2c(nc3s/c(=C\c4ccc(-c5ccccc5C(=O)O)o4)c(=O)n32)c1C	9.6	8.1	0.1	-1.4	-12.6	nt
Cc1ccc(S(=O)(=O)Nc2ccc3c(c2)CC(=O)N([C@H](C)CO)C[C@@H](C)[C@@H](CN(C)Cc2ccc(Oc4ccccc4)cc2)O3)cc1	nt	3.8	-1.3	0.5	-9.8	nt
COC(=O)Cc1c(O)ccn(CCc2ccc(OC)c(OC)c2)c1=O	-2.4	12.4	-0.1	-1.9	-6.3	nt
CN1CCN(C(=O)C[C@H]2C[C@@H]3c4cc(NC(=O)Nc5ccccc5)ccc4O[C@@H]3[C@H](CO)O2)CC1	nt	3.1	nt	nt	nt	nt
CCN(CC)CCCN(C(=O)c1ccc(Br)cc1)c1nc(-c2ccc(OC)cc2)cs1	2.6	-50.7	-9.1	31.3*	57.0*	i
O=C(N/C=C/c1ccco1)OCc1ccccc1	0.4	4.9	3.0	-2.4	-20.4	nt
c1ccc2c(c1)ncn2CCn1cnc2ccccc21	-3.8	nt	nt	nt	nt	nt
CC(=O)Nc1ccc(C=NNc2ccc([N+](=O)[O-])cc2S(=O)(=O)Nc2ccccc2C(=O)O)cc1	-0.7	-5.9	19.8	2.2	-29.1	nt
O=C(C[C@H]1C[C@H]2c3cc(NC(=O)c4ccc5c(c4)OCO5)ccc3O[C@H]2[C@H](CO)O1)NCc1cccnc1	nt	-8.2	1.1	0.2	5.5	nt
